Results as given in PubChem BioAssay (NCATS).
Activity calls are given as the source filed them. Calls follow the shape of the dose curve; as a rule, active = well fitted curve in the direction sought with a large enough effect; inconclusive = small, poorly fitted or top-dose-only effect, or another doubt; inactive = no such curve, though single readings can be large or run the other way.

These compounds were tested against Guanine nucleotide-binding protein G(i) subunit alpha-1 (Homo sapiens) (UniProt P63096) (assay: qHTS Assay for Inhibitors of RGS12 GoLoco Motif Activity (Green Fluorophore) (AID 879;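 as to activity, negative = inhibition: 0% = labeled peptide with Gαi1 and full inhibition = labeled peptide alone without protein; negative values mean loss of peptide binding seen as reduced polarization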)). Settings: Galphai1/FITC-RGS12 GoLoco peptide, fluorescence polarization; series mostly up to 57.1 µM; activity, negative = inhibition: at the top concentration.
Excerpt: Assay Overview: NIH Molecular Libraries Screening Centers Network [MLSCN] NIH Chemical Genomics Center [NCGC] MLSCN Grant: NS053754-01 Assay Provider: Siderovski, David P, University of North Carolina at Chapel Hill G-protein-coupled receptors (GPCRs) are major targets for drug discovery. The regulator of G-protein signaling (RGS)-protein family has important roles in GPCR signal transduction. RGS proteins contain a conserved RGS-box, which is often accompanied by other signaling regulatory elements. RGS proteins accelerate the deactivation of G proteins to reduce GPCR signaling; however, some also have an effector function and transmit signals. Combining GPCR agonists with RGS inhibitors should potentiate responses, and could markedly increase the agonist's regional specificity. The diversity of RGS proteins with highly localized and dynamically regulated distributions in brain makes them attractive targets for pharmacotherapy of central nervous system disorders. […] A complex of Gai1 and fluorescently labeled G-alpha-binding peptide (the "GoLoco motif") derived from RGS12 is incubated with library members. Inhibitors of the binding are detected by a decrease in the fluorescence polarization (FP) of the fluorophore. Protein was supplied by Prof. David Siderovski, University of North Carolina at Chapel Hill.
Assay Protocol: Reagents/Controls: Assay Buffer: 10 mM Tris-HCl, 150 mM NaCl, 0.1 mM GDP (prepared fresh), and 0.05% NP40 at pH 7.5. […] 10 nM FITC labeled peptide/50 nM protein in columns 1, 2, 5 - 48. Titration of unlabeled peptide control ([H][…][NH2], custom synthesized and HPLC-purified by Tufts University Core Facility) from 10 mM, then 1:2 dilution, 16-point in duplicate, pin-transferred to column 2, rows 1 to 32. Column 1 is neutral. FITC-labeled RGS12-GoLoco peptide was custom-synthesized and HPLC-purified by Michael Berne of Tufts University Assay Steps. Four uL of reagents were dispensed to 1536-well Greiner black solid-bottom plates. Compounds and controls (23 nL) were transferred via Kalypsys PinTool. The plates were incubated for 10 min at room temperature, and then read on ViewLux (Perkin-Elmer) High-throughput CCD imager using FITC polarization filter sets for the fluorescein-labeled decapeptide probe.During dispense, reagent bottles were kept submerged into 4 deg C water bath and all liquid lines were covered with aluminum foil to minimize probe and protein degradation. All screening operations were performed on a Kalypsys robotic system (Kalypsys, Inc., San Diego, CA) containing one RX-130 and two RX-90 anthropomorphic robotic arms.
Potency is read from the fitted curve at half-maximal effect.

Chain of Guanine nucleotide-binding protein G(i) subunit alpha-1 (Homo sapiens) (P63096 whole entry, looked up): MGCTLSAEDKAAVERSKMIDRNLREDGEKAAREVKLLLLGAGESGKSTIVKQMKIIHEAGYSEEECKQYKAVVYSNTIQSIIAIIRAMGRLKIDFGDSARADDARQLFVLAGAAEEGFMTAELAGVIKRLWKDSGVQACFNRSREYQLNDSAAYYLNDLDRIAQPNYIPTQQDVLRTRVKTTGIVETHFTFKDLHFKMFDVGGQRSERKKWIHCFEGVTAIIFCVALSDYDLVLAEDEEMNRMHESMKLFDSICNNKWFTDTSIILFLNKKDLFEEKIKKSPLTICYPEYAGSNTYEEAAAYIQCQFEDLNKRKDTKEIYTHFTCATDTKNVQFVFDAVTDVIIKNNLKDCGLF

Potency, inactive:
c1ccc([C@@H]2CN3CCSC3=N2)cc1
C[C@@](N)(Cc1ccc(O)cc1)C(=O)O
CN(C)CC[C@H](c1ccc(Br)cc1)c1ccccn1

Potency, active:
CCN(CC)CCC[C@H](C)Nc1c2ccc(Cl)cc2nc2ccc(OC)cc12 25.1 µM

activity, negative = inhibition, inactive:
CC[C@H](NC(C)C)[C@H](O)c1ccc(O)c(O)c1 -14%
CN1C(=O)CC[C@@H]1c1cccnc1 -16.7%
O=C(O)CNC(=O)[C@@H](CS)Cc1ccccc1 3.1%
C[C@@H](C(=O)O)c1cccc(C(=O)c2ccccc2)c1 -17.9%
CN(C)CC[C@@H](c1ccccc1)c1ccccn1 2.46%
NC(=O)c1cc[n+](CC2=C(C(=O)O)N3C(=O)[C@@H](NC(=O)[C@H](c4ccccc4)S(=O)(=O)[O-])[C@@H]3SC2)cc1 -15.9%
OCCN1CCN(CC/C=C2\c3ccccc3Sc3ccc(C(F)(F)F)cc32)CC1 -12.2%
CCn1cc(C(=O)O)c(=O)c2cc(F)c(N3CCN[C@@H](C)C3)c(F)c21 -11.3%
COc1cc(=O)n(C)c2c(OC[C@@H](O)C(C)(C)O)cccc12 -17.5%
O=C(O)[C@H]1CCCN(CCC=C(c2ccccc2)c2ccccc2)C1 9.12%
C[C@@H](CCc1ccccc1)NC[C@H](O)c1ccc(O)c(C(N)=O)c1 -10.6%
CC[C@]1(C)CC(=O)NC1=O 7.75%
CC(=O)O[C@@H](C)C[N+](C)(C)C -20.1%
C[C@@H]1COc2c(N3CCN(C)CC3)c(F)cc3c(=O)c(C(=O)O)cn1c23 -22.2%
COCCc1ccc(OC[C@H](O)CNC(C)C)cc1 -9.59%
N[C@H](C(=O)N[C@@H]1C(=O)N2C(C(=O)O)=C(Cl)CS[C@@H]12)c1ccccc1 -14.2%
CN1[C@@H](CC(=O)c2ccccc2)CCC[C@@H]1C[C@@H](O)c1ccccc1 -15%
CN1CCc2cccc3c2[C@@H]1Cc1ccc(O)c(O)c1-3 -28.5%
C[C@@](N)(Cc1ccc(O)c(O)c1)C(=O)O -13.7%
CCN(CC)CCC[C@H](C)Nc1ccnc2cc(Cl)ccc12 -15.3%
Cc1ccccc1[C@@H](OCCN(C)C)c1ccccc1 -18.4%
CC(=O)O[C@]1(C(C)=O)CC[C@@H]2[C@@H]3C=C(Cl)C4=CC(=O)[C@H]5C[C@@H]5[C@]4(C)[C@H]3CC[C@]21C 8.17%
O[C@@](CCN1CCCCC1)(c1ccccc1)C1CCCCC1 -19%
C[C@H](NCCc1ccc(O)cc1)[C@@H](O)c1ccc(O)cc1 -0.764%
C[C@@H](CN(C)C)CN1c2ccccc2CCc2ccccc21 -14.4%
CCN(CC)CC#CCOC(=O)[C@@](O)(c1ccccc1)C1CCCCC1 -9.26%
CC(C)(Oc1ccc([C@@H]2CC2(Cl)Cl)cc1)C(=O)O 11.3%
CC(C)(C)NC[C@H](O)c1cc(O)cc(O)c1 -17.1%
CC1=C(C(=O)O)N2C(=O)[C@@H](NC(=O)[C@@H](N)c3ccccc3)[C@@H]2SC1 -24.9%
NC(=NCc1ccc(Cl)c(Cl)c1)NC(=O)c1nc(Cl)c(N)nc1N 6.38%
CC(C)NC[C@H](O)c1cc(O)cc(O)c1 -20.8%
CCCN[C@@H](C)C(=O)Nc1ccccc1C -14.7%
O=C(c1ccccc1)c1ccc2n1CC[C@H]2C(=O)O -18.5%
CN(C)CCO[C@](C)(c1ccccc1)c1ccccn1 -12%
C[C@@H]1c2cccc(O)c2C(O)=C2C(=O)[C@@]3(O)C(O)=C(C(N)=O)C(=O)[C@@H](N(C)C)[C@@H]3[C@@H](O)[C@@H]21 -19%
CN1[C@@H]2CC[C@H]1CC(OC(=O)[C@@H](O)c1ccccc1)C2 (stereo not given in full) 4.56%
